RMI-FANCM inh: blocks RMI1/RMI2 complex binding to FANCM MM2 peptide. 0.58% of 70,000 active. Fluorescence polarization, RMI core complex with F-MM2 peptide; stronger effect = lower value. FP signal (polarization) at 33 µM. AID 1159607; in the data active means FP signal below about 40
Large screens that a line does not name were inactive; ! = a repeat was not active. The full list was thinned out, with hits kept by preference.

CCOc1ccc(-c2csc(N/N=C\c3ccc(OC)c(OC)c3)n2)cc1	RMI-FANCM inh 16
COc1cc(C(=O)Oc2c(Cl)cc(Cl)cc2C=Nc2cc(C)c(C)cc2C)cc(OC)c1OC	none
C=Cc1ccc(CSc2nccn3nc(-c4ccc(OC)cc4)cc23)cc1	none
COc1ccccc1NC(=O)N1CCN(Cc2nc(-c3ccc(Cl)cc3)cs2)CC1	none
CCOC(=O)c1c(C)[nH]c(C(=O)CSc2ccc(Cl)cc2)c1C	none
COc1ccc(S(=O)(=O)NCc2ccco2)c(C)c1C	none
O=C(NCc1ccc(Cl)cc1)C(=O)NCC(c1cccc2ccccc12)N1CCCC1 (stereo unspecified)	none
C1CNC(C23CC4CC(CC(C4)C2)C3)=N1	none
Cc1cc(=O)[nH]c(-n2nc(C)c(CCC(=O)O)c2C)n1	none
CS(=O)(=O)c1ccc2nc(N(CCN3CCOCC3)C(=O)c3ccco3)sc2c1	none
CC(C)c1ccc2nc(Nc3nc4ccc(S(C)(=O)=O)cc4s3)sc2c1	none
COc1ccccc1-n1ncc2c(C(C)C)nnc(SCC(=O)Nc3cc(C)on3)c21	none
COC(=O)/C(C#N)=C1/CCSC1	none
Cc1nn(C2CCS(=O)(=O)C2)c2nc(-c3ccccc3)cc(C(=O)NC3CC3)c12 (stereo unspecified)	none
CSc1c2c(c(C#N)c3nc4ccccc4n13)CCCC2	none
O=c1ccc(-c2cccnc2)nn1CCNS(=O)(=O)c1ccc(C(F)(F)F)cc1	none
Nc1c(S(=O)(=O)c2cccs2)c2nc3ccccc3nc2n1Cc1ccco1	RMI-FANCM inh 12
CC(=O)Oc1ccccc1C(=O)O	none
Cc1cc(Nc2ccc(S(=O)(=O)Nc3nccs3)cc2)c2ccc(C(F)(F)F)cc2n1	none
OCCN=Cc1cc(Cl)cc(Cl)c1O	none
O=C(Nc1ccc(-c2nc3cccnc3s2)cc1)c1ccco1	none
CCOC(=O)c1ccc(N=Cc2ccc(OC(=O)c3ccc(F)cc3)c(OC)c2)cc1	none
COc1cc(OC)cc(-c2noc(CCn3c(=O)[nH]c4ccccc4c3=O)n2)c1	none
C/C=C\C(=O)NCc1ccc2[nH]c3c(c2c1)CCCC3	RMI-FANCM inh 14
O=C(NCCN1CCN(c2ccc(F)cc2)CC1)c1ccco1	none
CCOc1ccc(N2C(=O)S/C(=C\C=C\c3ccco3)C2=O)cc1	none
COc1ccc(NC(=O)CC(C)(C)CC(=O)O)cc1OC	none
Cc1ccc(Cl)cc1NC(=O)CN1CCN(S(=O)(=O)c2ccc3ccccc3c2)CC1	none
Cc1cc(C)nc(Nc2ccc(NS(=O)(=O)/C=C/c3ccccc3)cc2)n1	none
O=C(O)CN1C(=O)/C(=C/C(Cl)=C/c2ccccc2)SC1=S	none
CN(C)c1ccc(-c2n[nH]c(=O)c3ccccc23)cc1N	none
N#C/C(=C\c1ccc(O)c(O)c1)C(=O)c1ccc(O)c(O)c1	none
CCCn1c(=O)[nH]c(=O)c2[nH]cnc21	none
CCOC(=O)CCC(=O)O[C@H]1[C@H](O[C@@H]2[C@@H](C)[C@H](O[C@H]3C[C@@](C)(OC)[C@@H](O)[C@H](C)O3)[C@@H](C)C(=O)O[C@H](CC)[C@@](C)(O)[C@H](O)[C@@H](C)C(=O)[C@H](C)C[C@@]2(C)O)O[C@H](C)C[C@@H]1N(C)C	RMI-FANCM inh -23
C(=NCc1ccccc1)c1ccc2c(c1)OCO2	none
CC(C)OC(=O)CCCCCN1C(=O)/C(=C/c2ccccn2)SC1=S	none
COc1ccc(NC2=CC(=O)C=CC2=O)cc1	RMI-FANCM inh 30
COCCCNC(=O)c1nc2ccccc2c(=O)n1/N=C\N(C)C	none
O=C(NCCNC(=O)c1ccc(NC(=O)C2CCCC2)cc1)Nc1ccc(F)c(F)c1	none
Cc1ccc(C)c(S(=O)(=O)N=C2C=C(Br)C(=O)c3ccccc32)c1	RMI-FANCM inh -1
Brc1cccc(-n2cnnn2)c1	none
O=C(CSc1ncccc1C(=O)O)c1ccc2c(c1)OCO2	none
N#CCCSc1ccccc1NC(=O)/C=C/C(=O)O	none
CCn1c(/C=N\Nc2nc3ccccc3s2)nc2ccccc21	none
C=CC1=C(C(=O)O)N2C(=O)[C@@H](NC(=O)C(=NO)c3csc(N)n3)[C@H]2SC1	RMI-FANCM inh 34
CSc1cccc2sc(N3CCN(C(=O)c4c(F)cccc4Cl)CC3)nc12	none
COC(=O)c1c(C)[nH]c(C(=O)CN2CCCCCC2)c1C	RMI-FANCM inh 6
CC1=C(CCC(=O)O)c2cc3nc(cc4[nH]c(cc5[nH]c(cc1n2)c(C)c5C(C)O)c(C)c4C(C)O)C(C)=C3CCC(=O)O (stereo unspecified)	RMI-FANCM inh 34
Cc1cc2cc(CNC(=O)c3ccccc3F)ccc2n1C	none
CCOC(=O)c1c(C)oc2c(F)c(F)c(F)c(F)c12	none
CCOC(=O)c1noc(C)c1-c1csc(N/N=C\c2ccccc2)n1	none
N#Cc1c(-c2ccco2)cc(-c2ccco2)[nH]c1=O	none
CCOC(=O)c1c(N)c(C(=O)c2ccc(C)cc2)n2ccccc12	none
O=C(Nc1cccc(Cl)c1)c1ccc(Br)o1	none
CCn1nccc1C(=O)N1CCN(c2nc3ccccc3s2)CC1	none
Cc1cc(C)cc(OCCNS(=O)(=O)c2ccc(Cl)s2)c1	none
O=S(=O)(Nc1ccc(Br)cc1F)c1cccc(Cl)c1	none
Cc1onc(-c2c(Cl)cccc2Cl)c1C(=O)O/N=C(/N)c1ccc([N+](=O)[O-])o1	none
Cc1c(Cl)ccc2sc(N3CCN(C(=O)c4coc5ccccc5c4=O)CC3)nc12	none
Cc1ncc(CO)c(/C=C2\Oc3cc(O)ccc3C2=O)c1O	none
C[C@H](CCC(=O)O)[C@H]1CC[C@H]2[C@@H]3[C@H](O)C[C@@H]4C[C@H](O)CC[C@]4(C)[C@H]3CC[C@]12C	none
CC(=O)N1CCc2c(sc(NC(=O)c3cc(=O)c4ccccc4o3)c2-c2nc3ccccc3s2)C1	none
Cc1cccc(N2C(=O)/C(=C/C=C/c3ccco3)SC2=S)c1C	RMI-FANCM inh 9
CCSC1=NCCN1S(=O)(=O)c1ccc2ccccc2c1	none
O=Cc1cccc2cccnc12	none
O=C(Nc1cccc([N+](=O)[O-])c1)C1CCN(c2ccc(-c3ccccc3)nn2)CC1	none
COC(=O)c1ccccc1NC(=O)CSc1ncccc1C(=O)O	none
CCOc1ccccc1-c1nc(COC(=O)c2nnn(-c3ccc(OC)c(Cl)c3)c2C)c(C)o1	none
O=C(OCC(O)CO)c1ccccc1Nc1ccnc2cc(Cl)ccc12 (stereo unspecified)	RMI-FANCM inh -4!
N#CC(C#N)=C1CCC(=C(C#N)C#N)CC1	RMI-FANCM inh 31
CCn1nc(C(=O)NCc2ccccc2)cc1C	none
CCOC(=O)c1c(NC(=O)c2ccc3ncsc3c2)sc2c1CCN(C(=O)OCC)C2	RMI-FANCM inh -5
COc1ccccc1-c1nc(=S)c(C(C)=O)c(C)[nH]1	none
C/C=C/C(=O)Nc1cc(C)nn1-c1nc2c(c(=O)[nH]1)CCC2	none
Oc1ccccc1C=Nc1ccccc1SCc1csc(-c2ccc(Cl)cc2)n1	none
COc1cc(/C=C\C(=O)NCc2ccc3[nH]c4c(c3c2)CCCC4)cc(OC)c1OC	none
Cc1ccc(NC(=O)c2cc(C)nn2C)c(C(=O)c2ccccc2)c1	none
Cc1ccc(S(=O)(=O)N=c2sc3cccc(C)c3n2C)cc1	none
Cc1ccc(C)n1-c1ccc(S(N)(=O)=O)cc1	none
Oc1cc(O)c2c(c1)O[C@H](c1cc(O)c(O)c(O)c1)[C@H](O)[C@H]2c1c(O)cc(O)c2c1O[C@H](c1cc(O)c(O)c(O)c1)[C@H](O)[C@H]2c1c(O)cc(O)c2c1O[C@H](c1cc(O)c(O)c(O)c1)[C@H](O)C2	RMI-FANCM inh -7
O=C(Nc1c(F)cccc1F)N1CCn2cccc2C1c1cccnc1 (stereo unspecified)	none
CO/N=C(/C(=O)N[C@@H]1C(=O)N2C(C(=O)O)=C(C[N+]3(C)CCCC3)CS[C@H]12)c1csc(N)n1	none
COc1ccccc1NC(=O)N1CCn2cccc2C1c1ccc(Br)cc1 (stereo unspecified)	none
